Measurements published in PubChem BioAssay AID588497 (NMMLSC, 2011).
Hit rate of the full screen: of about 360,000 compounds, about 780 (0.22%) were called active. Not shown: some 4% with an inconclusive outcome. No stated cut-off is given here; in the data, active means inhibition above about 35% (passing the limit was not always enough); inconclusive means no clear call, values can overlap the other calls. Many of the other results were omitted from the sample, so actives are more common in it than they were.

The molecules below were run on Botulinum neurotoxin type F light chain protease (Clostridium botulinum) (assay: BoNT/F light chain protease inhibitors, primary screen, biochemical, flow cytometry, MLPCN library (AID 588497; further: plate controls were buffer without enzyme for full effect and enzyme alone for no effect)). Conditions: Multiplex microsphere protease cleavage assay, at 10 µM, stronger effect = higher value.
In the case of `CC(=O)Nc1cc(-c2ccc(N3CCN(C)CC3)cc2)cn2c(-c3ccc(F)cc3)cnc12`, the inhibition is reported as -13.3% (inactive). In the case of `O=C(CNC(=O)c1ccccc1F)c1ccc(Br)cc1`, the inhibition is reported as -24.7% (inactive). With `O=C(C[n+]1cc(Br)cc2ccccc21)c1ccc(F)cc1` the inhibition was 41.8% (active). For `CCCCC(=O)N(C)c1c(CC)nc2c(OCc3ccc(Cl)cc3Cl)cccn12`, the inhibition was -1.2% (inactive). For `CCOc1ccc(/C=C(/C#N)c2nnc(N3CCOCC3)n2-c2ccccc2)cc1OC`, the inhibition was -9.5% (inactive). `CCOCCn1c(-c2ccccc2)nc2ccccc21` was tested, and the inhibition was 65.4% (active). With `CCCCc1c(-c2ccc(Br)cc2)ncn1CCc1ccccc1OC` the inhibition was -3.2% (inactive). With `O=S(=O)(NC1CCCCC1N1CCC(O)CC1)c1ccc(Cl)cc1` (stereo not given) the inhibition was 110% (active). For `Cc1cccc(OCC(=O)Nc2ccc(NC(=O)c3ccco3)c(C)c2)c1`, the inhibition was 17.3% (inactive). `CCc1nc2c(OCc3ccc(Cl)cc3Cl)cccn2c1N(C)C(=O)C(C)C` was tested, and the inhibition was -7.2% (inactive). In the case of `Cc1cccc(C)c1NC(=S)N1CCCCCC1`, the inhibition is reported as 4.7% (inactive). In the case of `CCn1cc(C(=O)N2CCN(C3CCCCC3)CC2)c2cc(OC)c(OC)cc2c1=O`, the inhibition is reported as 35% (active). In the case of `Cc1cc(=O)n(C)c(=O)n1CCCNc1ccccc1`, the inhibition is reported as 6.9% (inactive). With `CC(C)C[C@H]1CNC(=S)N1C[C@H]1CCCN1C[C@H](Cc1ccc(O)cc1)N1C[C@H](Cc2ccc(O)cc2)N(CC2CCCCC2)C1=S` the inhibition was -11% (inactive). For `CC1(Oc2ccccc2-c2ccno2)CCN(Cc2ccc(-c3ccccc3)o2)C1` (stereo not given), the inhibition was -11.5% (inactive). `CCOc1ccc(NC(=O)CC(Cc2ccc(Cl)cc2)C(=O)O)cc1` (stereo not given) was tested, and the inhibition was 42.9% (active). With `COc1cc(F)ccc1-c1cc(C(=O)NCC2CCCCC2)[nH]n1` the inhibition was -7.3% (inactive). `OC[C@@H]1CN(Cc2ccc(-c3ccccc3)cc2)C[C@H](n2cnc3c(NC4CCCC4)ncnc32)O1` was tested, and the inhibition was -4.6% (inactive). In the case of `Oc1cccc2cc(-c3ccncc3)cnc12`, the inhibition is reported as -5.1% (inactive). For `CC12CCC(=O)C=C1CCC1C2C(O)CC2(C)C1CCC2(O)C(O)CO` (stereo not given), the inhibition was -2.7% (inactive). `OC(c1ccccc1)(c1ccccc1)C1CCN(CCCOc2ccccc2)CC1` was tested, and the inhibition was 0.4% (inactive). With `Cc1cc(C(=O)NNC(=O)CCC2CCCCC2)c(C)o1` the inhibition was 0.3% (inactive). For `O=C(Nc1nnc(SCc2c(Cl)cccc2Cl)s1)C1CCCO1` (stereo not given), the inhibition was -21.4% (inactive). With `NC(c1csc(NC(=O)Nc2cccc(C(F)(F)F)c2)n1)C1CCCCC1` (stereo not given) the inhibition was -35.6% (inactive). With `CCc1nc2ccccc2n(CCOCCOCCn2c(=O)c(CC)nc3ccccc32)c1=O` the inhibition was -0.5% (inactive). `CCOC(=O)c1ccc(-c2ccc3ncnc(N(C)Cc4sccc4C)c3c2)o1` was tested, and the inhibition was 6.1% (inactive). For `CNS(=O)(=O)c1cccc(C(=O)NC2CCCc3ccccc32)c1` (stereo not given), the inhibition was 2.8% (inactive). For `Cc1cc(-n2nc(C)cc2C)n2ncc(-c3ccccc3)c2n1`, the inhibition was 5.4% (inactive). In the case of `O=C(O)c1cc(S(=O)(=O)NC2CCCc3ccccc32)ccc1O` (stereo not given), the inhibition is reported as 49% (active). For `COc1ccc(CC(N)c2csc(NC(=O)Cc3ccccc3)n2)cc1` (stereo not given), the inhibition was -9.3% (inactive). For `CCCCn1nnnc1C(c1cccc(OC)c1OC)N1CCN(C/C=C/c2ccccc2)CC1` (stereo not given), the inhibition was -4.8% (inactive). `CC(C)N(CC#CCC1(O)c2ccccc2-c2ccccc21)C(C)C` was tested, and the inhibition was 37.1% (active). `CN(C)c1ccc(C=C2C(=O)OC3(CCCC3)OC2=O)cc1` was tested, and the inhibition was 6.6% (inactive). In the case of `CCOC(=O)[C@]12CCC=C1N(Cc1ccco1)C(=O)[C@H](CC(=O)NCc1cccc(C(F)(F)F)c1)C2`, the inhibition is reported as -2.2% (inactive). In the case of `O=C(Nc1ccc(-c2nnc(-c3ccccc3)o2)cc1)C1CCCO1` (stereo not given), the inhibition is reported as -1.7% (inactive). For `CC1(C)CC(=O)C=C(N2CCCC2)C1`, the inhibition was 43.8% (active). In the case of `CCCCCCCCN1C(=O)[C@H](CC(=O)NCc2cccc3ccccc23)C[C@@]2(C(=O)OC)CCCCC=C12`, the inhibition is reported as -5.2% (inactive). For `CCC/C(C)=N\Nc1nc2c(c(=O)n(C)c(=O)n2C)n1C`, the inhibition was 46.4% (active). `CCc1ccc(OC2(C)CCN(CCOc3ccc(C)cc3)C2)cc1` (stereo not given) was tested, and the inhibition was -9.6% (inactive). For `CCc1nc2c(OCCC3CCCCC3)cccn2c1N(C)C(=O)c1ccco1`, the inhibition was 1.8% (inactive). For `Fc1cccc(Cc2c(-c3cccc(Cl)c3)nc3ccc(Br)cn23)c1`, the inhibition was 12.2% (inactive). For `Cc1ccc(C(=O)COc2cccc(NC(=O)c3ccco3)c2)cc1`, the inhibition was 44.6% (active). `Clc1cccc(Cc2c(-c3cccc(Cl)c3)nc3ccc(Cl)cn23)c1` was tested, and the inhibition was -3.7% (inactive). With `CCOCCC(=O)Nc1ccc2c(c1)c(=O)n(C)n2-c1ccc2ccccc2c1` the inhibition was -6% (inactive). With `Cc1cc(C)c(S(=O)(=O)NN=C2c3ccccc3[C@H]3Cc4csc[n+]4[C@@H]23)c(C)c1` the inhibition was -7.5% (inactive). With `O=C(CC[C@H]1O[C@@H](n2ccc(=O)[nH]c2=O)[C@H](O)[C@@H]1O)N[C@H](Cc1ccccc1)C(=O)NCCCN1CCCC1=O` the inhibition was 1.4% (inactive). For `CCCCOCCCNC(=O)C[C@@H]1C[C@@]2(C(=O)OC)CCCCC=C2N(CCC2=CCCCC2)C1=O`, the inhibition was 7.8% (inactive). For `O=C(Nc1nnc([C@H]2C[C@H](O)[C@@H](CO)O2)s1)c1cccc(Cl)c1`, the inhibition was 2.2% (inactive). In the case of `CCCCCn1nnnc1-c1nc2cc3ccccc3cc2[nH]c1=O`, the inhibition is reported as 4.1% (inactive). With `CC(C)Cc1nnc(NC(=O)CCC(=O)Nc2ccc3cn[nH]c3c2)s1` the inhibition was 43.7% (active). In the case of `CCCCC[C@H](C)N1C[C@@H](COCc2ccccc2)Oc2cc(N3CC[C@@H](N(C)C)C3)ccc2S1(=O)=O`, the inhibition is reported as -14% (inactive). For `O=C(NC(c1ccc(Cl)cc1)c1cnccn1)C1CCN(Cc2ccc(Cl)cc2)CC1` (stereo not given), the inhibition was -2.2% (inactive). `COC(=O)C[n+]1cccc2ccccc21` was tested, and the inhibition was 10% (inactive). With `Cc1nc2c(OCC(=O)C(C)(C)C)cccn2c1N(C)Cc1cccs1` the inhibition was 4.6% (inactive). With `Cn1c(=O)c2c(nc(NCc3ccccc3)n2CC(N)=O)n(C)c1=O` the inhibition was -8.9% (inactive). In the case of `CN(C)C(=O)c1cccc(-c2cnc3sc(NCc4ccc5c(c4)OCO5)nn23)c1`, the inhibition is reported as -7.5% (inactive). With `C=C1C(=O)[C@]23C[C@H]1CCC2[C@@]1(C)C(C[C@@H]3O)[C@](C)(C(=O)O)CC[C@@H]1O` (stereo not given in full) the inhibition was 6.7% (inactive). With `NC(Cc1ccc(F)cc1)c1csc(Nc2nncc3ccccc23)n1` (stereo not given) the inhibition was -21.6% (inactive). In the case of `Cc1nn(C)c(C)c1Sc1ccccc1N`, the inhibition is reported as -4.3% (inactive). With `COc1cc(N2CCCC2)c(OC)cc1/C=C(/C#N)c1cccc(Br)c1` the inhibition was 169% (active). For `CC1=C(C(=O)N(C(C)C)C(C)C)CC(CC(=O)NCC2CCCCC2)C(=O)N1Cc1ccccc1` (stereo not given), the inhibition was -6.1% (inactive). For `CC(=O)Nc1cccc(-c2cc(NC=O)c3ncc(-c4ccc(F)c(Cl)c4)n3c2)c1`, the inhibition was -9.5% (inactive). With `COc1ccccc1-c1cnn2c(N3CCOCC3)cc(C)nc12` the inhibition was 38.5% (active). With `O=C(COC(=O)c1ccccc1)Nc1ccc(Cl)cc1C(=O)c1ccccc1` the inhibition was -15.4% (inactive). For `COc1ccc(CN2C3CCCC2CC(NC(=O)c2cccc(F)c2)C3)cc1` (stereo not given), the inhibition was -2.5% (inactive). For `COc1ccccc1NC(=O)C1CCCN(c2cc(C)nc3ncnn23)C1` (stereo not given), the inhibition was 4.8% (inactive). For `NCCCNC(=S)NCCCN(Cc1ccc(Cl)cc1)c1ccc(Br)cn1`, the inhibition was -47.9% (inactive). With `CCc1nc2ccc(C(=O)NCc3ccc(OC)cc3)cn2c1N(CC)Cc1cccc(Br)c1` the inhibition was -5.2% (inactive). In the case of `CC(C)C[C@H]1CNC(=O)C(=O)N1C[C@H]1CCCN1C[C@H](Cc1ccc(O)cc1)N1C[C@H](CC(C)C)N(CC2CCCCCC2)C(=O)C1=O`, the inhibition is reported as -9.5% (inactive). With `Oc1ccccc1N1CCN(C(=S)NCc2ccccc2)CC1` the inhibition was -13.6% (inactive). `Cc1ccc2nc(-c3ccccc3)c(CC3CCCCC3)n2c1` was tested, and the inhibition was -7.4% (inactive). For `C=C1C(=O)OC2C1CCC(C)=CCCC1(C)OC21` (stereo not given), the inhibition was -2.6% (inactive). For `COC(=O)[C@]12CCCCC=C1N(CCC1=CCCCC1)C(=O)[C@H](CC(=O)NCC1CCCCC1)C2`, the inhibition was 5.5% (inactive). With `CN1CCN(c2ccc(NC(=O)c3ccc4c(c3)[nH]c(=O)n4Cc3ccc(F)cc3)cc2)CC1` the inhibition was -37.9% (inactive). `O=C(NCCN1CCOCC1)c1ccccc1N1C(=O)[C@@H]2Cc3c([nH]c4ccccc34)C(c3cccc(Cl)c3)N2C1=O` (stereo not given in full) was tested, and the inhibition was -6.1% (inactive). `O=C(NCCc1c[nH]c2ccccc12)C1CCN(Cc2ccc(Br)cc2)CC1` was tested, and the inhibition was -27.7% (inactive). With `COc1cncc(-c2cnc3sc(NCCc4ccccn4)nn23)c1` the inhibition was -4.1% (inactive). With `Cc1nc2c(OCc3cccc(Cl)c3)cccn2c1N(C)CC1CC1` the inhibition was -6.3% (inactive). For `O=C(CCC(=O)N1CCN(S(=O)(=O)c2ccccc2)CC1)NC1CCCc2ccccc21` (stereo not given), the inhibition was 7.9% (inactive). In the case of `Cc1cccc(-c2cnc(C(O)c3ccc4ccccc4c3)[nH]2)c1` (stereo not given), the inhibition is reported as -3.1% (inactive). For `NC(Cc1ccccc1)c1csc(Nc2cc(Oc3ccccc3)ncn2)n1` (stereo not given), the inhibition was -21.7% (inactive). With `CCN1CCN(C2CCCCC2NS(=O)(=O)c2ccc(Cl)cc2)CC1` (stereo not given) the inhibition was -2% (inactive). For `Cc1ccc(Cc2c(-c3ccco3)nc3ccc(Cl)cn23)cc1`, the inhibition was -6% (inactive). `O=C1C(Sc2cccc(F)c2)=C[C@@]2(O)CC[C@@H](O)[C@]1(Sc1cccc(F)c1)[C@H]2O` was tested, and the inhibition was -5.7% (inactive). For `Cc1c(NC(=O)c2c([N+](=O)[O-])cnn2C)c(=O)n(-c2ccccc2)n1C`, the inhibition was -13.3% (inactive). `CC(=O)N1Cc2cc(C(=O)NCc3cccc(F)c3)nc(-c3cccc(C4=CCCCC4)c3)c2[C@H]1CCO` was tested, and the inhibition was -0.7% (inactive). For `CCOC(=O)C(C)n1cnc2c(nnn2-c2cccc(OC)c2)c1=O` (stereo not given), the inhibition was 18.5% (inactive). In the case of `COc1ccc(/C=C/C(=O)c2c(O)cc(OC)cc2OC)cc1`, the inhibition is reported as -3.2% (inactive). `OC(c1ccccc1)c1nc(/C=C/c2ccc(C(F)(F)F)cc2)cs1` (stereo not given) was tested, and the inhibition was -10.4% (inactive). For `Cc1cc(C)n2nc(C(=O)N3CCN(Cc4ccc5c(c4)OCO5)CC3)nc2n1`, the inhibition was -11.5% (inactive).
